According to PubChem BioAssay (NCI):
About 83,000 compounds went through this panel and 20% of them were active in at least one assay; those are over-represented in the sample as a whole.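 The test compound was applied at a single concentration to cells in 96-well plates for 48 hours, and percent growth was recorded.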 Unmarked numbers belong to inactive results. Calls of active or inactive are those of the source. The calls were made as follows: active = growth percent below 10; inactive = the rest.

Columns and labels:
Assay in all cases: NCI-60 one-dose screen, 48 h (100 = growth as untreated, 0 = no growth, -100 = all killed)
Conditions in all cases: 10 µM unless noted
[1] = tested on: DU-145 prostate
[2] = tested on: K-562 leukemia
[3] = tested on: MALME-3M melanoma
[4] = tested on: MDA-MB-231 breast
[5] = tested on: RXF 393 renal
[6] = tested on: SF-268 CNS
[7] = tested on: SF-295 CNS
[8] = tested on: SF-539 CNS
[9] = tested on: UACC-257 melanoma
[10] = tested on: M14 melanoma
[11] = tested on: HCT-15 colon
[12] = tested on: SNB-75 CNS
[13] = tested on: SNB-19 CNS
[14] = tested on: U251 CNS
[15] = tested on: SK-MEL-5 melanoma
[16] = tested on: UACC-62 melanoma
[17] = tested on: LOX IMVI melanoma
[18] = tested on: SK-MEL-28 melanoma
[19] = tested on: PC-3 prostate
[20] = tested on: HT29 colon

Structure (SMILES) | growth [1] | growth [2] | growth [3] | growth [4] | growth [5] | growth [6] | growth [7] | growth [8] | growth [9] | growth [10] | growth [11] [%] | growth [12] [%] | growth [13] [%] | growth [14] [%] | growth [15] [%] | growth [16] [%] | growth [17] | growth [18] | growth [19] | growth [20]
CN(C)C(=S)SCN1C(=O)c2ccc([N+](=O)[O-])cc2S1(=O)=O | 94.3% | 77.8% | 92.8% | 106% | 113% | 99.9% | 101% | 102% | 102% | 103% | 95.2 | 99.9 | 94.3 | 93.5 | 101 | 92.2 | 92.9% | 109% |  | 
CC1(C)N=C(N)N=C(N)N1c1cccc(/C=C/C=C/c2cccc([N+](=O)[O-])c2)c1 | 73% | 20.6% | 66.3% | 81.3% | 90.4% | 42.5% | 83.8% | 15.9% | 41.4% | 74.5% | 88.7 | 58.3 | 51.6 |  | 68.3 |  | 33.7% | 65.6% | 2.12% (active) | 
COc1ccc(-c2c3c(N)c4c(nc3nc3c2c(C)nn3-c2ccccc2)CCCCC4)cc1 | 91.6% | 24.5% | 101% | 105% | 106% | 94.5% | 85% | 93.9% | 93.9% | 88.9% | 73.9 | 79.8 | 93.7 |  | 90.6 | 98 | 90.6% | 98% |  | 
CN1CCN(c2ccc3nc(-c4ccc5nc(-c6ccc(C(F)(F)F)cc6)[nH]c5c4)[nH]c3c2)CC1 | 59.2% | -34.2% (active) | 18% | 82% | -14.3% (active) | 70.8% | 50.9% | 47.2% | 87.2% | 43.8% | 80.4 | 29.6 | 74.2 | 34.7 | 44.2 | 67.5 | -85.8% (active) | 63.2% |  | 
O=C(Nc1ccccc1)Oc1cccc2cccnc12 | 92.9% | 44.9% | 108% | 96.7% | 116% | 87.6% | 83.9% | 95.5% | 75.6% | 57.6% | 74.5 |  | 99.3 | 70.5 | 96.9 | 108 | 61% | 97.6% | 70.1% | 
CC(C)(C)[Si](C)(C)OC1[C@@H](O[Si](C)(C)C(C)(C)C)[C@@H](CNC(=O)NC(=O)C(F)(F)F)O[C@H]1n1cnc2c(NC(=O)Nc3ccccc3)ncnc21 (stereo partly drawn) | -81.2% (active) | -40.8% (active) | 74.8% | 82.7% | 104% | -29% (active) | 69.5% | 92.5% |  | 71.6% | 69.7 | 72.8 |  | 78.6 |  | 84.3 | 56.2% |  | -35.5% (active) | 21.3%
Nc1c(Br)cc(Br)cc1-c1n[nH]c(=O)[nH]c1=O | 114% | 102% | 98.4% | 87.4% | 103% | 104% | 98% | 92.5% |  | 101% | 98.1 | 85.5 |  | 100 |  | 106 | 96.1% | 110% | 99% | 99.7%
O=c1[nH]c(-c2ccccn2)nc2sc3c(c12)CCCCCC3 | 48.8% | 20.4% | 61.9% | 49.3% | 50.7% | 40.6% | -6% (active) | 61.7% |  | 46.1% | 27.9 | 64.8 |  | 22.5 |  | 45.6 | 29.7% | 40.1% | 41.1% | 49%
COc1ccc(Nc2nc(NCCNc3ccnc4cc(Cl)ccc34)nc(N3CCOCC3)n2)cc1 | 67.7% | 6.77% (active) | -80.2% (active) | 25.2% |  | 58.3% |  | 38.1% |  | 19.9% | 15.1 | 38.4 | 78 | 48.2 | 48.7 | 74.2 | 40.2% | -80.7% (active) | 43.8% | 4.28% (active)
Cc1ccc2nc(NC(=O)CSC(=S)N3CCN(C)CC3)sc2c1 | 122% | 106% | 108% | 110% | 105% | 112% |  | 100% | 89.8% | 107% | 102 | 90.8 | 108 | 108 | 107 |  | -72.3% (active) |  | 95.6% | 106%
Oc1ccc(Cl)cc1CNc1nc2ccccc2[nH]1 | -50.6% (active) | -50.4% (active) | -56.4% (active) | -24.1% (active) | 51.7% | -39.7% (active) |  | -50.9% (active) | -63.4% (active) | -49.1% (active) | 15.9 | 70.5 | 111 |  | 49 |  | -78.1% (active) | -82.6% (active) | -5.5% (active) | -46% (active)
c1ccc(-c2nc(N3CCOCC3)c3c4c(sc3n2)CCCCCC4)nc1 | 76.1% | 32% | 58.4% | 63.4% |  | 74.1% | 6.04% (active) | 77% |  | 59.2% | 46.9 | 29.4 |  | 50.3 |  | 51.7 | 69.6% | 75.5% | 32.2% | 65.9%
CS(=O)(=O)Nc1cccc(C(=O)NCc2ccc(N3CCOCC3)cc2)c1 | 103% | 92.4% | 111% | 121% |  | 97.9% |  | 103% |  | 99.2% | 104 | 68.2 | 108 | 107 | 98.9 | 113 | 99.8% | 107% |  | 95%
COc1cccc(Nc2nc(NCCO)c3ccccc3n2)c1 | 97% | 42.7% | 75.7% | 65.3% | 70.7% | 72.5% |  | 81.5% | 95.8% | 77.7% | 88.6 | 63.7 | 76.9 | 73.7 | 78.2 |  | 75% | 91.7% | 24.4% | 100%
CCN(c1ccc(C(=O)N2CCN(c3ccccc3)CC2)cc1)S(C)(=O)=O | 108% | 96.4% | 94.2% | 119% |  | 98.7% |  | 103% |  | 104% | 104 | 64.1 | 100 | 105 | 99.6 | 105 | 100% | 108% | 101% | 97.7%
COC(=O)[C@@H]1CCCN1C(=O)[C@@H]1CCCN1C(=O)[C@@H](Cc1c[nH]c2ccccc12)NC(=S)Nc1cc(C(F)(F)F)cc(C(F)(F)F)c1 | 80.5% | 15.4% | 60.4% | 53.2% | 47.5% | 58% |  | 89.4% | 72.3% | 61.1% | 74.6 | 32.7 | 69.3 |  |  | 58.1 | 23.3% | 33.7% | 43.4% | 51.1%
O=C(NCc1ccco1)C1CCN(S(=O)(=O)c2ccc(Cl)cc2)CC1 | -18.5% (active) | 13.9% | 54.6% | 68.9% | 85.1% | 37.1% |  | 80.9% | 86.5% | 72.4% | 70.6 | 72.2 | 84.3 | 83 | 75.7 | 69.8 | 77.1% | 85.5% | -43.6% (active) | 83.2%
CC(=O)Nc1ccccc1-c1n[nH]c(=O)[nH]c1=O | 107% | 107% | 89.6% | 104% | 96.6% | 105% | 98.1% | 91.3% |  | 92% | 102 |  |  | 101 |  | 103 | 97.8% | 104% | 99.4% | 90.7%
